# Results as given in PubChem BioAssay (Tox21).
# Inconclusive results are not listed. A call without a number means that no potency is given here. A number with no mark means an inactive call. Active and inactive are the calls of the source. Unless noted, calls come from the whole dose curve; as a rule, active = well fitted curve in the direction sought with a large enough effect in the repeat runs; inconclusive = weak or mixed curves; inactive = no such curve, though single readings can be large; an effect the other way counts as inactive or inconclusive.
# How the values were obtained:
# [1] = qHTS assay to identify small molecule agonists of the vitamin D receptor (VDR) signaling pathway - cell viability counter screen (AID 743224); note: series mostly up to about 63 µM; nearly all actives have a fitted effect of over 50% in size
# Outline: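 VDR-bla cells were preincubated 4 h at 37C/5% CO2, then exposed to compounds for 16 h. After the 2 h room-temperature bla FRET read, CellTiter-Glo was added to the same wells and luminescence read after 30 min.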
# [2] = qHTS assay to identify small molecule antagonists of the vitamin D receptor (VDR) signaling pathway - cell viability counter screen (AID 743225); note: nearly all actives have a fitted effect of over 50% in size
# Outline: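 Parallel cytotoxicity test: VDR-UAS-bla HEK 293T, 3 nM (final) 1-alpha,25-dihydroxyvitamin D3 with test compound, 16 h, 37C. Endpoint is CellTiter-Glo luminescence in the same wells.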
# [3] = qHTS assay to identify small molecule agonists of the NFkB signaling pathway - cell viability counter screen (AID 1159515; calls by dose curve; note: series mostly up to about 61 µM; nearly all actives have a fitted effect of over 55% in size)
# Outline: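 NFkB-bla ME-180 cells, 2,000/well, were plated overnight at 37 C, 5% CO2, then exposed to compounds in DMSO for 5 hr. After the bla FRET read, CellTiter-Glo was added to the same wells; luminescence was read after 30 min at room temperature.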
# [4] = qHTS assay to identify small molecule agonists of the endoplasmic reticulum stress response signaling pathway (AID 1159516; active = well fitted activation curve with a large enough effect in the signal ratio in the repeat runs, not every such curve was filed as active; the % refers to the signal ratio)
# Outline: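 CellSensor ESRE-bla HeLa cells, carrying a beta-lactamase reporter driven by the ER stress response element, were plated overnight and exposed to compounds for 5 hr at 37 C. Reporter activity was read as FRET substrate fluorescence after 2 hr at room temperature.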
# [5] = qHTS assay to identify small molecule agonists of the endoplasmic reticulum stress response signaling pathway - cell viability counter screen (AID 1159517; calls by dose curve; note: series mostly up to about 61 µM; nearly all actives have a fitted effect of over 50% in size)
# Outline: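 Cells, HeLa ESRE-bla; density, 1,500/well; dosing, 5 hr at 37 C, 5% CO2; readout, CellTiter-Glo luminescence after 30 min RT.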
# [6] = qHTS assay to identify small molecule antagonists of the retinoid-related orphan receptor gamma (ROR-gamma) signaling pathway - cell viability counter screen (AID 1159520); note: nearly all actives have a fitted effect of over 50% in size
# Outline: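 Cytotoxicity was read from cellular ATP (CellTiter-Glo luminescence) after 16 hr at 37 C with 1 uM doxycycline induction. The inducer was added 2 hr after compound transfer to Tet-on ROR gamma CHO cells.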
# [7] = target: Nuclear receptor ROR-gamma (Homo sapiens) (UniProt P51449); test: qHTS assay to identify small molecule antagonists of the retinoid-related orphan receptor gamma (ROR-gamma) signaling pathway (AID 1159521)
# Outline: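 Decreased RORE-driven luciferase luminescence indicates antagonism. Tet-on RORγ CHO cells received compound, then 1 uM final doxycycline 2 h later; signal read after 16 h incubation.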
# [8] = qHTS assay to identify small molecule agonists of the AP-1 signaling pathway - cell viability counter screen (AID 1159525; calls by dose curve; note: nearly all actives have a fitted effect of over 55% in size)
# Outline: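 Luminescent ATP readout (Cell Titer Glo, 30 min RT), normalised to DMSO and tetra n-octyl ammonium bromide controls. Cells were ME-180 AP-1-bla in 0.5% dialyzed FBS Opti-MEM, with a 5 h, 37 °C compound exposure.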
# [9] = qHTS assay to identify small molecule antagonists of the retinoid acid receptor (RAR) signaling pathway - cell viability counter screen (AID 1159551); note: nearly all actives have a fitted effect of over 35% in size
# Outline: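 C3RL4 cells were seeded overnight at 37 C, then treated with compounds plus 1 uM (final) retinol for 6 h at 37 C. Viability was read as ATP by CellTiter-Glo luminescence after 30 min at room temperature.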
# [10] = qHTS assay to identify small molecule antagonists of the retinoic acid receptor (RAR) signaling pathway (AID 1159552; note: nearly all actives have a fitted effect of over 50% in size)
# Outline: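 C3RL4 RARE-luc cells, overnight plating; retinol 1 uM final added right after compound; 6 hr 37 C; luciferase read at 30 min RT.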
# [11] = qHTS assay to identify small molecule agonists of the retinoic acid receptor (RAR) signaling pathway (AID 1159553)
# Outline: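 C3RL4 cells carrying a RARE luciferase reporter were plated overnight at 37 C, then exposed to compounds in DMSO for 6 hr at 37 C and 5% CO2. Luminescence was read 30 min after luciferase reagent addition at room temperature.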
# [12] = qHTS assay to identify small molecule agonists of the AP-1 signaling pathway (AID 1159526; calls by dose curve)
# [13] = target: Retinoic acid receptor RXR-alpha (Homo sapiens) (UniProt P19793); test: qHTS assay to identify small molecule agonists of the RXR signaling pathway (AID 1159527; calls by dose curve; note: nearly all actives have a fitted effect of over 35% in size)
# Outline: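 16 hr incubation of compound-treated RXR-alpha-UAS-bla HEK 293T cells (2% charcoal-stripped FBS, 37 C) preceded a 2 hr room-temperature LiveBLAzer FRET substrate step and blue/green fluorescence measurement.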
# [14] = qHTS assay to identify small molecule agonists of the RXR signaling pathway - cell viability counter screen (AID 1159529)
# Outline: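 In this parallel viability measure, GeneBLAzer RXR-alpha HEK 293T cells (2% charcoal-stripped FBS) were given a 5 hr preincubation, treated with compounds 16 hr at 37 C, and read by CellTiter-Glo luminescence.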
# [15] = qHTS assay to identify small molecule antagonists of the estrogen related receptor (ERR) signaling pathway - cell viability counter screen (AID 1224818);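 note: series mostly up to about 46 µM; viability measured after 17.5 h of compound exposure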
# Outline: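 ERR reporter cells plated 6 h at 37 C/5% CO2, then compounds in DMSO pin-transferred and incubated 17.5 h at 37 C. Viability read as CellTiter-Fluor fluorescence after 30 min at 37 C.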
# [16] = system: estrogen-related receptor alpha (ERRalpha) with PGC-1alpha coactivator, human; test: qHTS assay to identify small molecule antagonists of the estrogen related receptor signaling pathway with the pleiotropic PPARgamma coactivator (PGC) (AID 1224821; calls by dose curve)
# Outline: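 Quantitative HTS for antagonism: PGC/ERR cells received compounds after 6 h attachment and were incubated 18 h at 37 C, with luminescence (One-Glo) as the endpoint.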
# [17] = qHTS assay to identify small molecule antagonists of the estrogen related receptor signaling pathway with the pleiotropic PPARgamma coactivator (PGC) cell viability counter screen (AID 1224822; note: series mostly up to about 46 µM)
# Outline: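 PGC/ERR cells were seeded at 2,000 cells/well, rested 6 h at 37 C/5% CO2, then given compounds in DMSO by pin tool and incubated 17.5 h at 37 C. Viability came from CellTiter-Fluor fluorescence after 30 min.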
# [18] = qHTS assay to identify small molecule agonists of the estrogen related receptor signaling pathway with the pleiotropic PPARgamma coactivator (PGC) (AID 1224823)
# Outline: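 Cell-based luciferase assay in the NTP-supplied PGC/ERR line, 2,000 cells/well; 18 h compound exposure at 37 C, luminescence after One-Glo.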
# [19] = qHTS assay to identify small molecule antagonists of the estrogen related receptor (ERR) signaling pathway from Tox21 library - cell viability counter screen (AID 1224834); note: nearly all actives have a fitted effect of over 30% in size; note: potency is the fitted concentration of half-maximal effect
# Outline: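 ERR reporter cells were plated 6 h before compound addition, then exposed to test compounds in DMSO for 17.5 h at 37 C. Viability was read as CellTiter-Fluor fluorescence after a 30-minute incubation at 37 C.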
# Retinoic acid receptor RXR-alpha (Homo sapiens), sequence (P19793 whole entry, looked up): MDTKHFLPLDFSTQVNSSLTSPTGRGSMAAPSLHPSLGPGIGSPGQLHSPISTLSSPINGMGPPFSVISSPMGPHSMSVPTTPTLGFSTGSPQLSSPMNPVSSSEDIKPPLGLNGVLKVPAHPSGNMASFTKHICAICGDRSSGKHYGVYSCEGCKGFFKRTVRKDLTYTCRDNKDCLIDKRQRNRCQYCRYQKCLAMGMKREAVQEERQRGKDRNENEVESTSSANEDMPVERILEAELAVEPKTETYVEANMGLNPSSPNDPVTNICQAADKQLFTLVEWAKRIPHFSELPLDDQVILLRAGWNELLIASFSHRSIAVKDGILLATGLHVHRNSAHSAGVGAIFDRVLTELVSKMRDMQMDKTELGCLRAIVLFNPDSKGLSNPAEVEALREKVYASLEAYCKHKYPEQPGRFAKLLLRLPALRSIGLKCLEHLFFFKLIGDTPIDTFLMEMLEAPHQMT
Structure (SMILES),Potency [1],Potency [2],outcome [3],outcome [4],outcome [5],Potency [6],Potency [7],outcome [8],outcome [9],Potency [10],Potency [11],Potency [12],Potency [13],Potency [14],outcome [15],outcome [16],outcome [17],outcome [18],Potency [19]
CCCCOc1cc(C(=O)NCCN(CC)CC)c2ccccc2n1,inactive,inactive,inactive,inactive,inactive,inactive,inactive,inactive,inactive,inactive,inactive,,,,,,,,
NC/C=C/C(=O)O,,inactive,inactive,inactive,inactive,inactive,inactive,,inactive,inactive,inactive,inactive,inactive,inactive,inactive,inactive,inactive,inactive,inactive
CCOC(=O)NCCC[Si](OCC)(OCC)OCC,inactive,inactive,,,inactive,inactive,inactive,,inactive,inactive,inactive,inactive,inactive,inactive,,,,,inactive
NCCC(O)(P(=O)(O)O)P(=O)(O)O,,inactive,inactive,inactive,,inactive,,inactive,inactive,inactive,inactive,inactive,inactive,inactive,,,,,inactive
CC(C)CC(=O)OCc1ccccc1,inactive,inactive,inactive,inactive,,inactive,inactive,,inactive,,inactive,inactive,inactive,,,,,,inactive
CCc1nnc(NS(=O)(=O)c2ccc(N)cc2)s1,inactive,inactive,,,inactive,inactive,,inactive,inactive,inactive,inactive,inactive,inactive,inactive,,,,,inactive
CC1=C(O)C(=O)OC1C (stereo not drawn),inactive,,inactive,inactive,inactive,inactive,,inactive,inactive,inactive,inactive,inactive,,inactive,,,,,
CCCCCCn1c(=O)c2c(ncn2C)n(C)c1=O,inactive,inactive,inactive,,inactive,inactive,,inactive,inactive,inactive,inactive,inactive,inactive,inactive,,,,,inactive
CCC(=O)Nc1ccc(O)cc1,inactive,inactive,inactive,inactive,,inactive,,inactive,inactive,inactive,inactive,inactive,inactive,,,,,,inactive
Cc1cc2c(s1)Nc1ccccc1N=C2N1CCN(C)CC1,,inactive,,inactive,inactive,inactive,inactive,,inactive,inactive,inactive,,,,,,,,5.96 µM (active)
CCOC(=O)c1ccccc1O,inactive,inactive,inactive,inactive,inactive,inactive,,inactive,inactive,inactive,inactive,inactive,,inactive,,,,,inactive
